Test results reported in PubChem BioAssay (NCI).
Where “and” joins values, the source holds several entries; their conditions need not be identical. Identical values can stand only once. This is part of a sample that, as a whole, favours compounds with a hit. Of some 83,000 tested, about 20% had one in any assay.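 Method: cells in 96-well plates; compound added at one concentration; 48 h incubation; percent growth measured; values under 10 scored active.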 Calls of active or inactive are those of the source.

Assays:
Experiment in all cases: NCI-60 one-dose screen, 48 h (100 = growth as untreated, 0 = no growth, -100 = all killed)
SK-MEL-2 melanoma = system: SK-MEL-2 melanoma
EKVX NSCLC = system: EKVX NSCLC
SN12C renal = system: SN12C renal
UO-31 renal = system: UO-31 renal
TK-10 renal = system: TK-10 renal
ACHN renal = system: ACHN renal
CAKI-1 renal = system: CAKI-1 renal
A498 renal = conditions: 10 µM unless noted
CCRF-CEM leukemia = system: CCRF-CEM leukemia
MOLT-4 leukemia = system: MOLT-4 leukemia
SR leukemia = system: SR leukemia
RPMI-8226 leukemia = conditions: 10 µM unless noted
OVCAR-8 ovarian = system: OVCAR-8 ovarian
OVCAR-5 ovarian = conditions: 10 µM unless noted
OVCAR-4 ovarian = conditions: 10 µM unless noted
SK-OV-3 ovarian = conditions: 10 µM unless noted
IGROV1 ovarian = conditions: 10 µM unless noted
OVCAR-3 ovarian = system: OVCAR-3 ovarian
HS 578T breast = system: HS 578T breast
NCI/ADR-RES ovarian = conditions: 10 µM unless noted

Measured: growth

COc1ccc(/C(C#N)=C/c2ccccn2)cc1
inactive: SK-MEL-2 melanoma; 10 µM unless noted 103% and 117% | EKVX NSCLC; 10 µM unless noted 90.1% and 99.5% | SN12C renal; 10 µM unless noted 101% and 115% | UO-31 renal; 10 µM unless noted 95.5% and 98.9% | TK-10 renal; 10 µM unless noted 104% and 117% | ACHN renal; 10 µM unless noted 108% and 109% | CAKI-1 renal; 10 µM unless noted 101% and 126% | A498 renal 93.2% and 122% | CCRF-CEM leukemia; 10 µM unless noted 93% and 102% | MOLT-4 leukemia; 10 µM unless noted 96.7% and 103% | SR leukemia; 10 µM unless noted 91.1% and 87.7% | RPMI-8226 leukemia 93.8% | OVCAR-8 ovarian; 10 µM unless noted 103% and 110% | OVCAR-5 ovarian 110% and 107% | OVCAR-4 ovarian 96.1% and 93.9% | SK-OV-3 ovarian 111% and 126% | IGROV1 ovarian 115% and 113% | OVCAR-3 ovarian; 10 µM unless noted 110% and 130% | HS 578T breast; 10 µM unless noted 104% and 309% | NCI/ADR-RES ovarian 101% and 54.3%

Cc1ncsc1CCO
inactive: SK-MEL-2 melanoma; 10 µM unless noted 96.1% and 107% | EKVX NSCLC; 10 µM unless noted 112% and 99.6% | SN12C renal; 10 µM unless noted 109% and 96.6% | UO-31 renal; 10 µM unless noted 95.7% and 89.7% | TK-10 renal; 10 µM unless noted 103% and 89.4% | ACHN renal; 10 µM unless noted 107% | CAKI-1 renal; 10 µM unless noted 101% | A498 renal 81.3% and 97.6% | CCRF-CEM leukemia; 10 µM unless noted 39.9% and 121% | MOLT-4 leukemia; 10 µM unless noted 105% and 116% | SR leukemia; 10 µM unless noted 104% and 111% | RPMI-8226 leukemia 106% and 122% | OVCAR-8 ovarian; 10 µM unless noted 104% and 97% | OVCAR-5 ovarian 103% | OVCAR-4 ovarian 120% and 116% | SK-OV-3 ovarian 101% and 110% | IGROV1 ovarian 124% and 107% | OVCAR-3 ovarian; 10 µM unless noted 124% and 93.9% | HS 578T breast; 10 µM unless noted 110% and 101% | NCI/ADR-RES ovarian 108% and 102%

Oc1ccc(/C=C/c2ccccc2)cc1
active: CAKI-1 renal; 10 µM unless noted 6.76%
inactive: SK-MEL-2 melanoma; 10 µM unless noted 98.4% and 98.8% | EKVX NSCLC; 10 µM unless noted 76.9% and 108% | SN12C renal; 10 µM unless noted 74.5% and 72.4% | UO-31 renal; 10 µM unless noted 17.8% and 11.6% | TK-10 renal; 10 µM unless noted 92.9% and 65.1% | ACHN renal; 10 µM unless noted 17.3% and 16.2% | A498 renal 83.1% and 59.4% | CCRF-CEM leukemia; 10 µM unless noted 33.5% and 33.3% | MOLT-4 leukemia; 10 µM unless noted 61.6% and 47.5% | SR leukemia; 10 µM unless noted 48.6% and 69.6% | RPMI-8226 leukemia 61.3% and 81.8% | OVCAR-8 ovarian; 10 µM unless noted 66.2% and 50.5% | OVCAR-5 ovarian 97.5% and 140% | OVCAR-4 ovarian 61.5% | SK-OV-3 ovarian 94.8% and 99.4% | IGROV1 ovarian 57.5% and 59.9% | OVCAR-3 ovarian; 10 µM unless noted 79.1% and 76.5% | HS 578T breast; 10 µM unless noted 86.7%

O=[N+]([O-])c1ccccc1N(S(=O)(=O)c1ccccc1)S(=O)(=O)c1ccccc1
-13.5% (active) and 103% (inactive): MOLT-4 leukemia; 10 µM unless noted
inactive: SK-MEL-2 melanoma; 10 µM unless noted 106% | EKVX NSCLC; 10 µM unless noted 102% and 85.1% | SN12C renal; 10 µM unless noted 102% and 99.2% | UO-31 renal; 10 µM unless noted 86.7% and 67% | TK-10 renal; 10 µM unless noted 93.3% and 97.1% | ACHN renal; 10 µM unless noted 102% and 93.4% | CAKI-1 renal; 10 µM unless noted 79.4% and 56.3% | A498 renal 86.9% and 98.6% | CCRF-CEM leukemia; 10 µM unless noted 53.7% and 105% | SR leukemia; 10 µM unless noted 85.8% and 101% | RPMI-8226 leukemia 85.4% and 90.4% | OVCAR-8 ovarian; 10 µM unless noted 98.2% and 95.6% | OVCAR-5 ovarian 105% and 101% | OVCAR-4 ovarian 115% | SK-OV-3 ovarian 109% and 111% | IGROV1 ovarian 99.2% and 96.7% | OVCAR-3 ovarian; 10 µM unless noted 107% and 93.5% | HS 578T breast; 10 µM unless noted 113% | NCI/ADR-RES ovarian 98.9% and 86.3%

COc1ccc(Cl)cc1C(=O)NCCc1ccc(S(=O)(=O)NC(=O)NC2CCCCC2)cc1
inactive: SK-MEL-2 melanoma; 10 µM 113% | SK-MEL-2 melanoma; 100 µM 75.8% | EKVX NSCLC; 10 µM 95.5% and 99.6% | EKVX NSCLC; 100 µM 58.6% | SN12C renal; 10 µM 91.4% and 93.8% | SN12C renal; 100 µM 71.4% | UO-31 renal; 10 µM 96.2% and 79.1% | UO-31 renal; 100 µM 40.6% | TK-10 renal; 10 µM 115% and 99.1% | TK-10 renal; 100 µM 92.1% | ACHN renal; 10 µM 96.9% and 101% | ACHN renal; 100 µM 54.8% | CAKI-1 renal; 10 µM 94.5% and 94.3% | CAKI-1 renal; 100 µM 56.7% | A498 renal 73.2% | CCRF-CEM leukemia; 10 µM 86.3% and 95.1% | CCRF-CEM leukemia; 100 µM 64.1% | MOLT-4 leukemia; 10 µM 113% and 98.6% | MOLT-4 leukemia; 100 µM 60.6% | SR leukemia; 10 µM 105% and 90% | SR leukemia; 100 µM 61.3% | RPMI-8226 leukemia 104% and 99.5% | OVCAR-8 ovarian; 10 µM 99.8% and 100% | OVCAR-8 ovarian; 100 µM 67.3% | SK-OV-3 ovarian 103% and 96.1% | OVCAR-3 ovarian; 10 µM 112% and 121% | OVCAR-3 ovarian; 100 µM 66.1% | HS 578T breast; 10 µM 94.7% and 110% | HS 578T breast; 100 µM 54.8%

CCN(CC)CCOc1ccc(/C=N/Nc2nc3c([nH]2)c(=O)n(C)c(=O)n3C)cc1
inactive: SK-MEL-2 melanoma; 10 µM unless noted 102% and 107% | EKVX NSCLC; 10 µM unless noted 99.1% and 95.8% | SN12C renal; 10 µM unless noted 98.9% and 96.5% | UO-31 renal; 10 µM unless noted 80.8% and 79.6% | TK-10 renal; 10 µM unless noted 94.2% and 101% | ACHN renal; 10 µM unless noted 102% and 94.6% | CAKI-1 renal; 10 µM unless noted 118% and 85.6% | A498 renal 88.5% and 88.9% | CCRF-CEM leukemia; 10 µM unless noted 83.5% and 103% | MOLT-4 leukemia; 10 µM unless noted 88.4% and 102% | SR leukemia; 10 µM unless noted 102% and 96.8% | RPMI-8226 leukemia 90.7% and 108% | OVCAR-8 ovarian; 10 µM unless noted 107% and 104% | OVCAR-5 ovarian 117% and 89.7% | OVCAR-4 ovarian 107% and 105% | SK-OV-3 ovarian 106% and 107% | IGROV1 ovarian 110% and 91.2% | OVCAR-3 ovarian; 10 µM unless noted 114% and 94.8% | HS 578T breast; 10 µM unless noted 106% and 105% | NCI/ADR-RES ovarian 118% and 106%

O=C(/C=C/c1ccccn1)c1ccccc1O
-17.5% (active) and 74.7% (inactive): UO-31 renal; 10 µM unless noted
inactive: SK-MEL-2 melanoma; 10 µM unless noted 104% and 100% | EKVX NSCLC; 10 µM unless noted 76% and 88.1% | SN12C renal; 10 µM unless noted 63.7% and 88.1% | TK-10 renal; 10 µM unless noted 84.4% and 55.3% | ACHN renal; 10 µM unless noted 65.3% and 74.2% | CAKI-1 renal; 10 µM unless noted 34.8% and 40% | A498 renal 110% | CCRF-CEM leukemia; 10 µM unless noted 13.3% | MOLT-4 leukemia; 10 µM unless noted 41.5% | OVCAR-8 ovarian; 10 µM unless noted 54.4% and 84.8% | OVCAR-5 ovarian 77.1% and 92.3% | OVCAR-4 ovarian 101% and 88.2% | SK-OV-3 ovarian 111% and 113% | IGROV1 ovarian 38.1% and 66.6% | OVCAR-3 ovarian; 10 µM unless noted 84.4% and 44.9% | HS 578T breast; 10 µM unless noted 87.2% | NCI/ADR-RES ovarian 73.9% and 93.4%
active: SR leukemia; 10 µM unless noted 4.76% | RPMI-8226 leukemia 2.44% and -0.787%

Oc1ccccc1/C=N\NC(=S)N/N=C/c1ccccc1O
-15.7% (active) and 12.3% (inactive): CAKI-1 renal; 10 µM unless noted
inactive: SK-MEL-2 melanoma; 10 µM unless noted 82.3% and 24.6% | EKVX NSCLC; 10 µM unless noted 61% and 71.2% | SN12C renal; 10 µM unless noted 58.8% and 51.3% | UO-31 renal; 10 µM unless noted 12.4% and 15.5% | TK-10 renal; 10 µM unless noted 51.4% and 24.3% | ACHN renal; 10 µM unless noted 15% and 10.8% | A498 renal 58.5% | CCRF-CEM leukemia; 10 µM unless noted 15.9% and 15.1% | MOLT-4 leukemia; 10 µM unless noted 21.6% and 16% | SR leukemia; 10 µM unless noted 20% and 21.9% | RPMI-8226 leukemia 29.3% and 40.7% | OVCAR-8 ovarian; 10 µM unless noted 35.6% and 23.4% | OVCAR-5 ovarian 59.2% and 59.6% | OVCAR-4 ovarian 25.7% | SK-OV-3 ovarian 46.5% and 58.9% | IGROV1 ovarian 20.9% and 34.5% | OVCAR-3 ovarian; 10 µM unless noted 14.1% and 23% | HS 578T breast; 10 µM unless noted 98.4% and 73.4% | NCI/ADR-RES ovarian 13.5% and 19.6%

Cc1cccc(/C=C\C(=O)c2ccc(Cl)cc2)c1
inactive: SK-MEL-2 melanoma; 10 µM unless noted 94.9% and 100% | EKVX NSCLC; 10 µM unless noted 91.1% and 94.3% | SN12C renal; 10 µM unless noted 94.9% and 97% | UO-31 renal; 10 µM unless noted 68.3% and 86.1% | TK-10 renal; 10 µM unless noted 75.5% and 85.3% | ACHN renal; 10 µM unless noted 102% and 105% | CAKI-1 renal; 10 µM unless noted 90.1% and 85.1% | A498 renal 78.9% and 54.4% | CCRF-CEM leukemia; 10 µM unless noted 84.3% and 68.8% | MOLT-4 leukemia; 10 µM unless noted 90.2% and 55% | RPMI-8226 leukemia 26.1% | OVCAR-8 ovarian; 10 µM unless noted 101% and 100% | OVCAR-5 ovarian 93.5% and 98.5% | OVCAR-4 ovarian 89.1% and 103% | SK-OV-3 ovarian 108% and 104% | IGROV1 ovarian 101% and 92.7% | OVCAR-3 ovarian; 10 µM unless noted 96.6% and 101% | HS 578T breast; 10 µM unless noted 112% and 102%
36% (inactive) and 3.37% (active): SR leukemia; 10 µM unless noted
